Assay results taken from PubChem BioAssay AID1851 (National Center for Advancing Translational Sciences (NCATS), 2009).
Values joined by “and” are separate entries in the source; they are usually repeats but may differ in a detail not shown here. Equal entries are not always repeated. In all, about 16,000 compounds went through this assay and about 5,700 (36%) were called active. Inconclusive results (about 24%) are left out. The list shows a part of the results. Values without a mark were called inactive. The call rests on the fitted dose curve; in most records, active means well fitted curve in the direction sought with a large enough effect; inconclusive means small, poorly fitted or top-dose-only effect, or effect the other way; inactive means no such curve, though single readings can be large or run the other way.

Target: Cytochrome P450 1A2 (Homo sapiens) (UniProt P05177)
Sequence (P05177 whole entry, looked up): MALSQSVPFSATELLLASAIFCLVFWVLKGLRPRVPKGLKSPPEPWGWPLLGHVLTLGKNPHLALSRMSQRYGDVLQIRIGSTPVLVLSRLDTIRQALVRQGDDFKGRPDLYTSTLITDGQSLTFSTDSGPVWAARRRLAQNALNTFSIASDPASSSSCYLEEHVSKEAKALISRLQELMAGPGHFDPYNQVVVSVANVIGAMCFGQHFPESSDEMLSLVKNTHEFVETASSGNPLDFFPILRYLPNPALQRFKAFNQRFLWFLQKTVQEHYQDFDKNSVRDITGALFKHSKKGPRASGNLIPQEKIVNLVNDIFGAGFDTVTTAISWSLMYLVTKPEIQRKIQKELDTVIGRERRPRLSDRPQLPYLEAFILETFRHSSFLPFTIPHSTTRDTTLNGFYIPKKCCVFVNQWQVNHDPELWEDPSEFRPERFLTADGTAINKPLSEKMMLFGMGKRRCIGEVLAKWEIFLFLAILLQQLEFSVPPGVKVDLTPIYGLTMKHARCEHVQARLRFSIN
Experiment: Cytochrome panel assay with activity outcomes
Conditions: recombinant CYP, pro-luciferin dealkylation, luminescence, p450-cyp1a2; series mostly up to 57.1 µM; activity, negative = inhibition: at the top concentration
On the % scale 0 is the no-effect control and ±100 the full control effect.

SMILES | AC50 | activity, negative = inhibition
O=C(NCC1CCC(C(=O)O)CC1)OCc1ccccc1 (stereo not drawn) | – | -3.85%
C=CC1=C[C@@H](O)C2OC2C12OCCCO2 (stereo partly drawn) | – | -8.77% [at 11.4 µM]
Cc1ccc(Cn2cccc(NC(=O)NCc3ccccc3)c2=O)cc1 | – | -1.87%
O=c1c(-c2cccc(F)c2)nc2cncnc2n1-c1ccccc1 | 10 µM (active) | –
COCCn1c(=O)c(-c2ccccc2)nc2cnc(OC)nc21 | 1 µM (active) | –
Cc1cccc(Nc2ccccc2C(=O)OCC(=O)NCc2ccco2)c1C | 12.6 µM (active) | –
COCCNC(=O)c1ccc2c(c1)ncn2-c1ccc(F)c(F)c1 | 15.8 µM (active) | –
c1ccc(CNc2ncnc3ccc(-c4cccnc4)cc23)cc1 | 0.126 µM (active) | –
Cc1ccc(COn2c(-c3ccc(Cl)cc3)nc3ccc([N+](=O)[O-])cc32)cc1 | 0.398 µM (active) | –
COc1cc(/C=N\NC(=O)C2C(=O)NCC2c2ccccc2)cc(OC)c1O (stereo not drawn) | – | -16.9%
O=C(CCn1nc(-c2ccc(Cl)cc2)c2ccccc2c1=O)NCCN1CCOCC1 | – | -17.2%
C[C@H](NC(=O)Cn1cncn1)c1ccccc1 | – | -3.83%
COc1cccc(C2=NOC(C(=O)Nc3ccc(OC)c(OC)c3)C2)c1 (stereo not drawn) | 10 µM (active) | –
O=C(Nc1cc(C(F)(F)F)ccc1N1CCCCC1)c1ccc(Br)o1 | 0.282 µM (active) | –
CCOC(=O)CSc1nnc(CSc2nc3sc4c(c3c(=O)[nH]2)CCCC4)n1-c1ccccc1 | 14.1 µM (active) | –
COC(=O)[C@@H]1CC[C@H](C)[C@@H](c2ccc(C)cc2)N1C(=O)c1ccc(/C=N\OC[C@@H](C)[C@H](OCc2ccccc2)C(C)C)cc1 | – | -8.55% [at 11.4 µM]
COc1ncc2nc(-c3cccs3)c(=O)n(CCC#N)c2n1 | 6.31 µM (active) | –
CN(C)CCn1c(=O)n(Cc2ccco2)c(=O)c2c3c(sc21)CCCCC3 | 2.24 µM (active) | –
Cc1cc(C)c(-c2cc([C@H](C)O/N=C\[C@@H](C)[C@H](OCc3ccccc3)C(C)C)on2)c(C)c1 | – | 5.92% [at 11.4 µM]
COn1c(SCc2cccc(Cl)c2)nc2ccccc2c1=O | 1.26 µM (active) | –
CC(C)CN1CCC2(CC1)CCN(C(=O)c1csnn1)CC2 | – | -2.25%
CC[C@@H]1CN2CCc3cc(OC)c(OC)cc3[C@H]2C[C@@H]1C[C@H]1NCCc2cc(OC)c(OC)cc21 | – | -3.72% [at 25.6 µM]
CN(C)c1nc(C#N)nc(N2CCOCC2)n1 | 1.58 µM (active) | –
FC(F)(F)c1nc2ccccc2nc1N/N=C/c1ccc(Cl)cc1 | 1.41 µM (active) | –

SMILES | AC50 | activity, negative = inhibition
CCOc1ccc(NC(=S)N(Cc2ccc(N(C)C)cc2)Cc2ccco2)cc1 | 1.26 µM (active) | –
O=C(NC1CCCC1)C1CC(c2ccc(F)cc2)=NO1 (stereo not drawn) | 15.8 µM (active) | –
CSc1nc(-c2ccc(C)cc2)nc(C(Cl)Cl)n1 | 1.41 µM (active) | –
FC(F)(F)c1ccccc1-n1ccnc1 | 0.251 µM (active) | –
C#CCCCO/N=C1/C[C@@H](O)[C@@H](O)[C@@H]2[C@@H]3C(=O)N([C@@H](C)c4ccccc4)C(=O)[C@H]3CC[C@H]12 | – | 0.735% [at 11.4 µM]
C[N+](C)(C)CCCCCNCC12CC3CC(CC(C3)C1)C2 | – | 0.614%
O=C1CCCC=C1[C@H](O)c1ccc([N+](=O)[O-])cc1 | – | -7.01% [at 11.4 µM]
CC(CC(=O)O)(CC(=O)O)c1ccccc1 | – | -0.666% [at 11.4 µM]
O=C(Oc1cccc(Br)c1)c1cccnc1 | 12.6 µM (active) | –
Cc1ccc(OC[C@H](O)[C@H](C)NC(C)C)c2c1CCC2 | 1.58 µM (active) and 398 nM (active) | –
Cc1cc(C)c2c(SCc3ccc(Cl)cc3Cl)nc(N)nc2n1 | 3.16 µM (active) | –
Oc1cc(O)c2c(c1)O[C@@H](c1ccc(O)c(O)c1)[C@H](O[C@@]1(c3cc(O)c(O)c(O)c3)Oc3cc(O)cc(O)c3[C@H](O)[C@@H]1O)C2 | – | -13.3% [at 11.4 µM]
Cc1cccc(NC(=O)C23CCC(C)(C2Br)C3(C)C)c1 (stereo not drawn) | 15.8 µM (active) | –
CCCCNC(=O)C1C2C=CC3(CN(Cc4ccccc4Cl)C(=O)C13)O2 (stereo not drawn) | – | -27%
CC(=O)OC[C@@H]1O[C@@H](O/N=C2/C[C@@H](O)[C@@H](O)[C@@H]3[C@@H]4C(=O)N([C@@H](C)c5ccccc5)C(=O)[C@H]4CC[C@@H]23)[C@H](OC(C)=O)[C@H](OC(C)=O)[C@@H]1OC(C)=O | – | 4.64% [at 11.4 µM]
Cc1cc(C)c(S(=O)(=O)NNC(=O)C2CCN(Cc3ccccc3)CC2)c(C)c1 | – | -1.29%
CCn1c(-c2ccccc2Cl)nn(CC(=O)Nc2cc(Cl)ccc2Cl)c1=S | 15.8 µM (active) | –
CCN(CC)CC#CCOC(=O)[C@@](O)(c1ccccc1)C1CCCCC1 | 3.98 µM (active) | –
COCCN1C(=O)C(=O)/C(=C(/O)c2cccc(OC)c2)C1c1ccco1 (stereo not drawn) | – | -13.8%
CON(C)C(=O)c1nnc2c(n1)[nH]c1ccccc12 | – | 1.4% [at 11.4 µM]
COc1ccc(-n2c(=O)c(-c3cn(C)c4ccccc34)nc3cncnc32)cc1 | 0.316 µM (active) | –
O=C1C2Sc3[nH]c(=O)sc3C(c3ccccc3)C2C(=O)N1c1ccccc1 (stereo not drawn) | – | -9.7%
CCOC(=O)N/N=C1/C[C@@H](O)[C@@H](O)[C@@H]2[C@@H]3C(=O)N([C@@H](C)c4ccccc4)C(=O)[C@H]3CC[C@H]12 | – | 7.27% [at 11.4 µM]
Cc1ccc(NC(=O)C(=O)NCc2ccc(/C=C(/C#N)C(=O)NCc3cccnc3)o2)cc1 | – | -13.3%

SMILES | AC50 | activity, negative = inhibition
Cn1c(=O)c2[nH]c(-c3ccc(S(=O)(=O)O)cc3)nc2n(C)c1=O | – | -17.6%
O=C(CNc1cccc(Cl)c1)c1ccc(Cl)cc1 | 3.16 µM (active) | –
C[C@H]1[C@H](C)OC(=O)C[C@H](O)C[C@H](O)C[C@H](O)CC[C@H](O)[C@H](O)CC(=O)C[C@H](O)[C@H](C(=O)O)[C@H](O)C[C@H](O[C@@H]2O[C@@H](C)[C@H](O)[C@@H](N)[C@@H]2O)C=CC=CC=CC=CCCC=CC=C[C@@](C)(O)[C@H]1O | – | 12.4% [at 11.4 µM]
C[C@@H]1O[C@H]2C3=C(C(=O)[C@H]4O[C@@H]4[C@H]3O)[C@@H]1[C@@H]1[C@@H](C)OC=C3[C@H](O)[C@H]4O[C@@H]4/C(=N\OCc4ccccc4)[C@]312 | – | -0.558% [at 11.4 µM]
NC(=S)Nc1cccc2cccnc12 | 12.6 µM (active) | –
COc1ccccc1-c1ccc2ncnc(N3CCN(C)CC3)c2c1 | 3.16 µM (active) | –
Cc1ncn(-c2ccccc2O)c1C | 0.794 µM (active) | –
CC(C)(C)c1cccc(Oc2nn[nH]n2)c1 | – | -3.32%
CC1(C)Cc2ccccc2C(NNC(=O)c2ccncc2)=N1 | 10 µM (active) | –
Cc1ccccc1Cn1nc(C)c(NC(=O)c2sc3ccccc3c2Cl)c1C | 2.24 µM (active) | –
C=CCNCCCCOc1c(Cl)cc(C)cc1Br | 0.2 µM (active) | –
Cc1ccc(C(=O)NCCNc2ccc(Cl)cc2[N+](=O)[O-])o1 | 2 µM (active) | –
CCn1c(SCC(=O)Nc2ccccc2C(=O)OC)nnc1-c1ccc(N)cc1 | 14.1 µM (active) | –
O=C(O)c1ccc(/C=N\N=C2c3ccccc3-c3ccccc32)cc1 | 0.126 µM (active) | –
CO/N=C\[C@@H](OC)[C@H](C)/C=C\CC(=O)OC | – | -3.46% [at 11.4 µM]
COc1ccc(Oc2ncc3ncc(=O)n(C4CC4)c3n2)cc1 | 5.01 µM (active) | –
O=C(O)C/C(=C\c1ccco1)C(=O)O | – | -11.8% [at 2.29 µM]
COc1cc(C2C(C(=O)OCCC#N)=C(C)NC3=C2S(=O)(=O)c2ccccc23)cc(OC)c1OC (stereo not drawn) | – | -20.5%
COc1ccc(C(=O)NC(C)c2cc(OC)c(OC)cc2Br)cc1 (stereo not drawn) | 14.1 µM (active) | –
CC[C@H](NC(C)C)[C@H](O)c1ccc(O)c(O)c1 | 12.6 µM (active) | –
COc1ccc(-c2cc(C(F)(F)F)nc(NCc3cccnc3)n2)cc1 | 0.794 µM (active) | –
CC(C)NC(=O)N1CCCC2(CCN(C(=O)c3cccc(F)c3)CC2)C1 | – | 19%
O=C(c1csnn1)N1CCC2(CCN(Cc3nccs3)CC2)CC1 | – | -4.92%
CNC(=O)CCc1nc(-c2ccc(C(C)(C)C)cc2)no1 | 6.31 µM (active) | –

SMILES | AC50 | activity, negative = inhibition
Cc1cc(Cc2cc(Cc3cc(C)cc(C(C)(C)C)c3O)c(C)cc2C)c(O)c(C(C)(C)C)c1 | – | -17.1% [at 2.29 µM]
COC(=O)c1sccc1NC(=O)CN(C)NS(=O)(=O)c1ccc(F)cc1 | 11.2 µM (active) | –
O=[N+]([O-])c1cccc(-c2nc(-c3ccccc3)c(-c3cccs3)[nH]2)c1 | 2.51 µM (active) | –
COc1ccc(-n2c(=O)c(-c3cn(C)c4ccccc34)nc3cnc(OC)nc32)cc1 | – | -22%
Cc1cccc(N(CC(=O)NCCSCc2ccco2)S(=O)(=O)c2ccccc2)c1 | – | -3.73%
O=C(NCCCN1CCN(Cc2ccccc2)CC1)C1CCN(S(=O)(=O)N2CCCC2)CC1 | – | -6.36%
Cc1cccc(Sc2c([N+](=O)[O-])ncn2C)n1 | – | 14.5%
CN(Cc1ccco1)c1cc(-c2cccnc2)ncn1 | 0.316 µM (active) | –
CCN(CC(=O)NCc1cccs1)S(=O)(=O)c1ccc(C(C)C)cc1 | – | -27.2%
Cc1ccc(C(=O)O)cc1N1C(=O)c2cccc3cc(Br)cc(c23)C1=O | – | -9.48%
C=CCNCCOCCOc1ccc(C)cc1[N+](=O)[O-] | 0.794 µM (active) | –
COc1ccc(NC(=O)N2CCCC3(CCN(S(=O)(=O)c4ccccc4)CC3)C2)cc1 | – | -19.8%
Cn1c(SCC(=O)Nc2ccccc2)nc(O)cc1=O | – | -9.92%
CC(C)OC(=O)C(C)(C)Oc1ccc(C(=O)c2ccc(Cl)cc2)cc1 | 5.01 µM (active) | –
COc1ccc(-c2nc3cnc(Oc4cccc(Cl)c4)nc3n(C[C@H]3CCCO3)c2=O)cc1 | 5.01 µM (active) | –
O=C(CCN1C(=O)c2ccccc2C1=O)Oc1ccc2ccccc2c1 | 17.8 µM (active) | –
COCCCNC(=O)Cn1nc(-c2ccccc2OC)ccc1=O | – | -16%
O=c1c2ccccc2c(-c2ccc(Br)cc2)nn1Cc1ccccc1 | 2.82 µM (active) | –
N=C1/C(=C/c2cccs2)C(=O)N=C2SN=C(SCc3ccccc3)N12 | 15.8 µM (active) | –
N#C/C(=C\c1c[nH]c2ccccc12)C(=O)c1ccc(O)c(O)c1 | 1.26 µM (active) | –
Cc1sc(NC(=O)c2ccccc2)c(C(=O)NCCN(C)C)c1C | 11.2 µM (active) | –
